Reference: PubChem BioAssay (NCATS)
Inconclusive results are not listed. Entries that show only a call come without a potency. Calls of active or inactive are those of the source. The call rests on the fitted dose curve; in most records, active means well fitted cell-killing curve with a large enough effect; inconclusive means small, poorly fitted or top-dose-only effect, or effect the other way; inactive means flat fitted curve, though single readings scatter.

Experiments:
Experiment in all cases: Primary qHTS to identify gynecologic anti-cancer compounds using libraries of approved drugs and bioactive compounds (AID 1345084); further: nearly all actives have a fitted effect of over 55% in size
CASKI = details: Gynecologic cancer cell panel viability, ATPlite luminescence, 48 h; series mostly up to 57.5 µM
How it was run: (§1)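 48 h compound exposure at 37 C, 5% CO2; five-point qHTS. ATPlite luminescence readout of cell ATP.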

Es-2 = details: Gynecologic cancer cell panel viability, ATPlite luminescence, 48 h; series mostly up to 57.5 µM
How it was run: as §1

HeLa = details: Gynecologic cancer cell panel viability, ATPlite luminescence, 48 h; series mostly up to 57.5 µM
How it was run: as §1

Hek293T = details: Gynecologic cancer cell panel viability, ATPlite luminescence, 48 h, control line for the selectivity index; series mostly up to 57.5 µM
How it was run: as §1

JEG-3 = details: Gynecologic cancer cell panel viability, ATPlite luminescence, 48 h; series mostly up to 57.5 µM
How it was run: as §1

OV90 = details: Gynecologic cancer cell panel viability, ATPlite luminescence, 48 h; series mostly up to 57.5 µM
How it was run: as §1

PA-1 = details: Gynecologic cancer cell panel viability, ATPlite luminescence, 48 h; series mostly up to 57.5 µM
How it was run: as §1

SKOV3 = details: Gynecologic cancer cell panel viability, ATPlite luminescence, 48 h; series mostly up to 57.5 µM
How it was run: as §1

Tov-21-G = details: Gynecologic cancer cell panel viability, ATPlite luminescence, 48 h; series mostly up to 57.5 µM
How it was run: as §1

CAOV3 = details: Gynecologic cancer cell panel viability, ATPlite luminescence, 48 h; series mostly up to 57.5 µM
How it was run: as §1
Potency means the concentration at half of the fitted maximal effect.

SMILES | Potency (CASKI) | Potency (Es-2) | Potency (HeLa) | Potency (Hek293T) | Potency (JEG-3) | Potency (OV90) | Potency (PA-1) | Potency (SKOV3) | Potency (Tov-21-G) | Potency (CAOV3)
O=C(O)COc1nc(Cl)c(Cl)cc1Cl | inactive | inactive | inactive | inactive | inactive | inactive | inactive | inactive | inactive | 
CCNC(=O)C[C@@H]1N=C(c2ccc(Cl)cc2)c2cc(OC)ccc2-n2c(C)nnc21 | inactive |  |  |  |  |  | 0.891 µM (active) |  |  | inactive
Cc1c(C(=O)Nc2cccc(C(F)(F)F)c2)cc(-c2ccccc2)n1CCCN1CCOCC1 |  | inactive | inactive | inactive | inactive | inactive | inactive | inactive | inactive | inactive
COC(C)(C)CCCC(C)C/C=C/C(C)=C/C(=O)OC(C)C (configuration not stated) | inactive | inactive | inactive | inactive | inactive | inactive | inactive | inactive | inactive | 
Oc1ccc2c3c1O[C@H]1[C@@H](O)C=C[C@H]4[C@@H](C2)NCC[C@@]341 | inactive | inactive | inactive | inactive | inactive | inactive | inactive | inactive | inactive | 
Cc1ccccc1-n1c(Cn2cnc3c(N)ncnc32)nc2cccc(C)c2c1=O | inactive | inactive | inactive | inactive | inactive | inactive | inactive | inactive | inactive | 
CC(=O)N(C)c1cccc(-c2ccnc3c(C(=O)c4cccs4)cnn23)c1 | inactive | inactive | inactive | inactive | inactive | inactive | inactive | inactive | inactive | 
CCc1c(C(=O)C(N)=O)c2c(OCC(=O)O)cccc2n1Cc1ccccc1 | inactive | inactive | inactive | inactive | inactive | inactive | inactive | inactive | inactive | 
O=C(O)CNC(=O)c1c(O)c2ccccc2n(Cc2ccccc2)c1=O | inactive | inactive | inactive | inactive |  | inactive | inactive | inactive | inactive | inactive
O=C(NCC1CCOCC1)c1cnc(Nc2ccc(Cl)cc2Cl)nc1C(F)(F)F | inactive | inactive | inactive | inactive | inactive | inactive | inactive | inactive | inactive | 
O=C(O)c1cc(Oc2ccc(C(F)(F)F)cc2Cl)ccc1[N+](=O)[O-] | inactive | inactive | inactive |  |  | inactive | inactive | inactive | inactive | inactive
CCCCCCCCc1ccc(O)cc1 | inactive | inactive | inactive | inactive | inactive | inactive |  | inactive |  | 
CN[C@@H](C)[C@H](O)c1ccccc1 | inactive | inactive | inactive | inactive | inactive | inactive | inactive | inactive | inactive | 
Fc1cc(Br)ccc1CBr | inactive | inactive | inactive | inactive | inactive | inactive | inactive |  | inactive | 
O=S(=O)(O)C(F)(F)C(F)(F)C(F)(F)C(F)(F)F | inactive | inactive | inactive | inactive | inactive | inactive | inactive | inactive | inactive | 
CC(O)CN1CCN(CC(=O)[O-])CCN(CC(=O)[O-])CCN(CC(=O)[O-])CC1.[Gd+3] (configuration not stated) | inactive | inactive | inactive | inactive | inactive | inactive | inactive | inactive | inactive | 
C=CC(=O)NCNC(=O)C=C | inactive | inactive | inactive | inactive | inactive | inactive | inactive | inactive | inactive | 
CCO/N=C(\CC)C1=C(O)CC(c2c(C)cc(C)cc2C)CC1=O (configuration not stated) | inactive | inactive | inactive | inactive |  | inactive | inactive | inactive | inactive | inactive
CC(N[C@H]1C[C@H]1c1ccccc1)c1ccc2c(c1)OCCO2 (some centres not stated) | inactive | inactive | inactive | inactive | inactive | inactive | inactive |  | inactive | 
CC(=O)NCCc1c[nH]c2ccccc12 | inactive | inactive | inactive | inactive | inactive | inactive | inactive | inactive | inactive | 
CC(=O)[O][Hg][c]1ccccc1 | 4.47 µM (active) | 6.31 µM (active) | 14.1 µM (active) | 7.08 µM (active) | 5.01 µM (active) | 12.6 µM (active) | 3.16 µM (active) | 3.55 µM (active) | 2.51 µM (active) | 
Cc1ccc(Cl)c(O)c1 | inactive | inactive | inactive | inactive | inactive | inactive | inactive | inactive | inactive | 
ClC1=C(Cl)[C@]2(Cl)[C@@H]3[C@@H]4C[C@@H]([C@H]5O[C@@H]45)[C@@H]3[C@@]1(Cl)C2(Cl)Cl | inactive | inactive | inactive | inactive | inactive |  | inactive |  | inactive | 
Nc1ccc(N=Nc2ccccc2)cc1 |  |  |  |  |  | 39.8 µM (active) |  |  |  | 
CCC1(CCC(C)C)C(=O)NC(=O)NC1=O | inactive | inactive |  | inactive | inactive | inactive | inactive |  | inactive | 
CC(C)(C)C(O)C(Oc1ccc(Cl)cc1)n1cncn1 (configuration not stated) | inactive | inactive | inactive | inactive | inactive |  | inactive | inactive | inactive | 
CC1(N2CCC(n3c([C@@H]4CCCNC4)nc4ccccc43)CC2)CCCCCCC1 |  | 22.4 µM (active) |  |  | 11.2 µM (active) | 12.6 µM (active) | 15.8 µM (active) |  |  | 

SMILES | Potency (CASKI) | Potency (Es-2) | Potency (HeLa) | Potency (Hek293T) | Potency (JEG-3) | Potency (OV90) | Potency (PA-1) | Potency (SKOV3) | Potency (Tov-21-G) | Potency (CAOV3)
CCCCC(CC)COC(=O)c1ccccc1C(=O)OCC(CC)CCCC (configuration not stated) | inactive | inactive | inactive | inactive | inactive |  | inactive |  | inactive | 
CC(C)[C@]12O[C@H]1[C@@H]1O[C@]13[C@]1(O[C@H]1C[C@H]1C4=C(CC[C@@]13C)C(=O)OC4)[C@@H]2O | 0.199 µM (active) | 0.1 µM (active) | 0.158 µM (active) |  |  |  | 0.1 µM (active) |  |  | 
Cc1cc(O)ccc1Cl | inactive | inactive | inactive | inactive | inactive |  | inactive | inactive | inactive | 
C=CCC1=C(C)C(OC(=O)C2C(C=C(C)C)C2(C)C)CC1=O (configuration not stated) | inactive | inactive | inactive | inactive | inactive | inactive |  |  | inactive | 
COc1ccc(C(c2ccc(OC)cc2)C(Cl)(Cl)Cl)cc1 |  | inactive |  | inactive | inactive |  | inactive |  | inactive | 
C/C=C(/C)C(=O)O[C@H]1C(C)=C2[C@H]([C@@H]1OC(=O)CCCCCCC)[C@@](C)(OC(C)=O)C[C@H](OC(=O)CCC)[C@@]1(O)[C@H]2OC(=O)[C@@]1(C)O |  | 0.316 µM (active) | 0.447 µM (active) |  | 0.447 µM (active) |  | 0.158 µM (active) |  |  | 
CCCCCCCCCC(CC)c1ccc(S(=O)(=O)O)cc1 (configuration not stated) | inactive |  | inactive | inactive | inactive |  | inactive |  | inactive | 
CCCN(CCC)c1c([N+](=O)[O-])cc(S(N)(=O)=O)cc1[N+](=O)[O-] |  |  |  |  | inactive |  |  |  |  | 
CCN1CCN(C(=O)Cc2ccc(Nc3ncc(F)c(Nc4ccc(C(=O)Nc5ccccc5Cl)cc4)n3)cc2)CC1 | inactive |  | 8.91 µM (active) | 25.1 µM (active) | inactive | inactive | 25.1 µM (active) | 15.8 µM (active) | 28.2 µM (active) | 
CC(Cc1ccc(O)cc1)NCC(O)c1cc(O)cc(O)c1 (configuration not stated) | inactive | inactive | inactive | inactive | inactive |  | inactive | inactive | inactive | 
S=C(SSC(=S)N1CCCCC1)N1CCCCC1 | inactive |  | inactive | 17.8 µM (active) |  | 10 µM (active) |  | 3.98 µM (active) |  | 
Nc1ccc([N+](=O)[O-])cc1 | inactive |  | inactive | inactive | inactive | inactive | inactive |  | inactive | 
Nc1ccc(Sc2ccc(N)cc2)cc1 | inactive | inactive | inactive | inactive | inactive |  |  | inactive | inactive | 
COc1ccc(N(C(=O)Oc2c(C)cccc2C)c2ccnc(Nc3ccc(N4CCN(C)CC4)cc3)n2)c(OC)c1 | inactive |  |  | inactive | inactive | inactive |  |  |  | 
CO/C=C(/C(=O)OC)c1ccccc1Oc1cc(Oc2ccccc2C#N)ncn1 |  | 31.6 µM (active) |  | 17.8 µM (active) |  | 17.8 µM (active) |  | 7.94 µM (active) |  | 
O=C(O)C(Cl)Cl | inactive | inactive | inactive |  | inactive | inactive | inactive |  | inactive | 
O=[N+]([O-])c1c2ccccc2cc2ccccc12 | inactive | inactive |  | inactive | inactive | inactive | inactive |  | inactive | 
Nc1ccc(Cl)cc1N |  | inactive | inactive | inactive | inactive |  | inactive |  |  | 
CCCCOC(=O)c1ccccc1C(=O)OCc1ccccc1 | inactive | inactive | inactive | inactive | inactive |  | inactive |  | inactive | 
O=[N+]([O-])c1cc([N+](=O)[O-])c2ccccc2c1 | inactive | inactive |  | inactive | inactive | inactive | inactive |  | inactive | 
OCCCBr | inactive | inactive | inactive | inactive | inactive | inactive |  |  | inactive | 
CC(C)Oc1cccc(NC(=O)c2ccccc2C(F)(F)F)c1 | inactive |  |  |  | inactive | 31.6 µM (active) |  |  |  | 
CCOCCOC(C)=O | inactive | inactive | inactive |  | inactive | inactive |  | inactive | inactive | 
CCCCCCCCCCCCCCCC[N+](C)(C)C | 20 µM (active) |  |  |  |  |  |  | 28.2 µM (active) | 7.94 µM (active) | 
O=c1[nH]c2ccc(Cl)cc2c(N[C@@H]2CN3CCC2CC3)c1-c1nc2ccccc2[nH]1 | 10 µM (active) | 0.447 µM (active) | 3.16 µM (active) |  |  | 5.01 µM (active) | 2.24 µM (active) |  |  | 
COc1nn(CSP(=S)(OC)OC)c(=O)s1 | inactive |  | inactive | inactive | inactive | inactive |  |  |  | 
